Assay results from the supplement of paper PMC10849652.
Of roughly 7,900 targets only a part is listed; those with a hit were picked by preference. About 0.6% of all pairs of compound and target were hits. A number with no mark means an inactive call.

Key:
Experiment in all cases: log2 fold change, soluble protein after heating vs DMSO (PISA); higher = thermal stabilisation; K562 cells, 10 uM, 30 min; active = over 0.2 and 3.5 SD of the protein, either way, in both replicates (recomputed)
[1] = compound: C#Cc1cccc(Nc2ncnc3cc(OCCOC)c(OCCOC)cc23)c1 [erlotinib]
In short: (§1)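 K562 cells at 2×10^6 cells/mL were exposed to 10 μM compound for 30 min, then aliquots were heated for 3 min across 48°C-58°C, pooled, and extracted in PBS containing 0.5% NP-40 at 4°C. The supernatant after 21,000xg for 90 min was taken as soluble protein and measured by TMTpro 16plex LC-MS/MS with channel sums equalised. Thermal stability is reported relative to control samples, with values from duplicates. Fold changes are given on a log2 scale.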

[2] = compound: C/C(=N\NC(=O)C1=CC(=CC=C1)S(=O)(=O)N2CCOCC2)/C3=C(C=CC(=C3)Cl)O
In short: as §1

[3] = compound: C1=CC(=C(C=C1Cl)C2=NC3=NC=CN=C3C(=N2)NC4=CC=NC=C4)F
In short: as §1

[4] = compound: C1=CC(=CC=C1C2=NC3=C(N2)C=C(C=C3)C(=O)N)OC4=CC=C(C=C4)Cl
In short: as §1

[5] = compound: C1=CC2=C(C=CC(=C2)/C=C\3/C(=O)NC(=NCC4=CC=CS4)S3)N=C1
In short: as §1

[6] = compound: C1=CC2=NC=CN=C2C=C1/C=C/3\C(=O)NC(=O)S3
In short: as §1

[7] = compound: C1=CC=C(C=C1)C2=NC(=C(N2)C3=CC=NC=C3)C4=CC(=C(C=C4)Cl)O
In short: as §1

[8] = compound: C1=CC=C2C(=C1)C3=NNC4=CC=CC(=C43)C2=O
In short: as §1

[9] = compound: C1CCN(C1)C(=O)NC2=CC=CC(=C2)NC3=NC=C(C(=N3)NCCC4=CN=CN4)Br
In short: as §1

[10] = compound: C1CN(CCC1(CC2=CC=C(C=C2)Cl)N)C3=NC=NC4=C3C=CN4
In short: as §1

[11] = compound: C1COCCN1CCN2C3=CC=CC=C3N=C2NC(=O)C4=CC(=CC=C4)[N+](=O)[O-] [IRAK-1-4 Inhibitor I]
In short: as §1

[12] = compound: C=CC(=O)N1CCC[C@@H](n2nc(-c3ccc(Oc4ccccc4)cc3)c3c(N)ncnc32)C1 [ibrutinib]
In short: as §1

[13] = compound: CC(=O)c1cnc2ccc(-c3cc(Cl)c(O)c(Cl)c3)nc2c1N[C@H]1CC[C@H](CN(C)C)CC1
In short: as §1

[14] = compound: CC(C)(C)Cn1c(N)nc2ccc(-c3[nH]c(C(C)(C)C)nc3-c3ccc(F)cc3)nc21 [ralimetinib]
In short: as §1

[15] = compound: CC(C)(O)CC(=O)NCCn1ccc2ncnc(Nc3ccc(Oc4cccc(C(F)(F)F)c4)c(Cl)c3)c21
In short: as §1

[16] = compound: CC(C)C1=C2N=C(C=C(N2N=C1)NCC3=CC=CC=C3)NCCCCCCN
In short: as §1

[17] = compound: CC(C)C[C@@H](C=O)NC(=O)[C@H](CC(C)C)NC(=O)[C@H](CC(C)C)NC(=O)OCc1ccccc1
In short: as §1

[18] = compound: CC(C)N(C[C@H]1O[C@@H](n2cnc3c(N)ncnc32)[C@H](O)[C@@H]1O)[C@H]1C[C@@H](CCc2nc3cc(C(C)(C)C)ccc3[nH]2)C1 [pinometostat]
In short: as §1

[19] = compound: CC1=C(C(CC(=O)N1)C2=CC=C(C=C2)C(F)(F)F)C(=O)NC3=C(C=C4C(=C3)C=NN4)F
In short: as §1

[20] = compound: CC1=C(C2=C(C=C1)C(=O)C3=CC=CC=C3N2CCCN)C
In short: as §1

Chain of UniProt O00231 (O00231 whole entry, looked up): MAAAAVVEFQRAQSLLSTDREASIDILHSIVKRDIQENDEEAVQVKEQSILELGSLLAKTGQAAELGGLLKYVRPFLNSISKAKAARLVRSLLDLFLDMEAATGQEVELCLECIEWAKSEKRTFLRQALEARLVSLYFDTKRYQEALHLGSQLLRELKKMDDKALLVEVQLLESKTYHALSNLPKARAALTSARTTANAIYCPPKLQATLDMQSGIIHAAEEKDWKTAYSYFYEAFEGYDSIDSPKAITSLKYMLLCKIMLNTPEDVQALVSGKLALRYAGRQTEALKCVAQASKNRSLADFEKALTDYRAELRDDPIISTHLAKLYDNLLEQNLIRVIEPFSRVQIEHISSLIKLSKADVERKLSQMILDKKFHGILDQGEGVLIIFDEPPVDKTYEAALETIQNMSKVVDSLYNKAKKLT
Chain of UniProt Q86YH6 (Q86YH6 whole entry, looked up): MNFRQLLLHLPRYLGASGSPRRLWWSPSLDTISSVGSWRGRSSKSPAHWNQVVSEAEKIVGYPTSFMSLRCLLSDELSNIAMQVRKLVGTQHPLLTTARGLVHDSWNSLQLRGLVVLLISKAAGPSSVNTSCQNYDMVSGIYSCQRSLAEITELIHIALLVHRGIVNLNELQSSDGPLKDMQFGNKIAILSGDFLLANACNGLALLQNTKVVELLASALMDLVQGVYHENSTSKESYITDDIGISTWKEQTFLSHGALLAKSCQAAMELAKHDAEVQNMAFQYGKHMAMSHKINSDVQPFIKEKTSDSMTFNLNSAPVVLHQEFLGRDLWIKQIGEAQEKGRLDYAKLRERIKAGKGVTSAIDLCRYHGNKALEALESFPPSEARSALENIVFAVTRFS
Chain of UniProt Q14181 (Q14181 whole entry, looked up): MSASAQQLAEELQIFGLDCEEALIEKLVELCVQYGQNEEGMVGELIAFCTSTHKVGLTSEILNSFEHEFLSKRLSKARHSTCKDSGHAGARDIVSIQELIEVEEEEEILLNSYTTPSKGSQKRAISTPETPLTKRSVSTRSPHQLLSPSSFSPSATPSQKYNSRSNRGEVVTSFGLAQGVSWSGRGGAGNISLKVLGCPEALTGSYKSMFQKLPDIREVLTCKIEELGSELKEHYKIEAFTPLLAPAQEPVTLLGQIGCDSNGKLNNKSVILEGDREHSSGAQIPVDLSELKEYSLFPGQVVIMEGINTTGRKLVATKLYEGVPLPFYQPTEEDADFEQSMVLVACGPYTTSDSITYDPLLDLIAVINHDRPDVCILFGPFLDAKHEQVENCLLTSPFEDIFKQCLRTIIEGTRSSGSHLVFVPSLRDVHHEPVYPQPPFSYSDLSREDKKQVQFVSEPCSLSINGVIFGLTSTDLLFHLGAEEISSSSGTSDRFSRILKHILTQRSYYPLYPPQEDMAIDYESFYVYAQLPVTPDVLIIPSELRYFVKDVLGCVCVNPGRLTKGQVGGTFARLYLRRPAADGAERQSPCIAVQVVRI
Chain of UniProt Q8WXF1 (Q8WXF1 whole entry, looked up): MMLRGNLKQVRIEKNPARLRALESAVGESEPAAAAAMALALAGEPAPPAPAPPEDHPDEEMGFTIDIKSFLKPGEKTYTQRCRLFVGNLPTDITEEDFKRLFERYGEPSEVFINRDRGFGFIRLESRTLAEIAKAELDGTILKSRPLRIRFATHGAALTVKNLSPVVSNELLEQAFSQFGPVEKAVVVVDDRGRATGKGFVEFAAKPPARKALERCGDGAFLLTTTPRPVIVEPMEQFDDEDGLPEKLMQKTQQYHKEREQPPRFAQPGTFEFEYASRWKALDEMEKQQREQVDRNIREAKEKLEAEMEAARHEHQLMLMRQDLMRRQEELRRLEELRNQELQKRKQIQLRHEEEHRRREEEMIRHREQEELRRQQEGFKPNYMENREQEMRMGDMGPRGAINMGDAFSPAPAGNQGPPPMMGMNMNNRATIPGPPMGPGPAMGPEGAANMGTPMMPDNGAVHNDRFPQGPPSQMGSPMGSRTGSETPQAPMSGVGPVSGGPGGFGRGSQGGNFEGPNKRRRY
Chain of UniProt Q9UNM6 (Q9UNM6 whole entry, looked up): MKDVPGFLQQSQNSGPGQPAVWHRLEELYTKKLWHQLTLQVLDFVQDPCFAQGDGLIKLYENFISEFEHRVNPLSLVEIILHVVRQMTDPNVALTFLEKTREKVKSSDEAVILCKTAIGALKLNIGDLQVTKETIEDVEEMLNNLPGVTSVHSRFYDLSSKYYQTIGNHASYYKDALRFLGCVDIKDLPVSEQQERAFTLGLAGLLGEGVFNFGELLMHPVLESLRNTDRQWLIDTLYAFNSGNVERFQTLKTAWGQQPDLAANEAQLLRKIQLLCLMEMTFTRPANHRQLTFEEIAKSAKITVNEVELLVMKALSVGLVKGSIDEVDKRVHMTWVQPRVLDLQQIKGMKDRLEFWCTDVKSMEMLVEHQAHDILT
Chain of UniProt Q13523 (Q13523 whole entry, looked up): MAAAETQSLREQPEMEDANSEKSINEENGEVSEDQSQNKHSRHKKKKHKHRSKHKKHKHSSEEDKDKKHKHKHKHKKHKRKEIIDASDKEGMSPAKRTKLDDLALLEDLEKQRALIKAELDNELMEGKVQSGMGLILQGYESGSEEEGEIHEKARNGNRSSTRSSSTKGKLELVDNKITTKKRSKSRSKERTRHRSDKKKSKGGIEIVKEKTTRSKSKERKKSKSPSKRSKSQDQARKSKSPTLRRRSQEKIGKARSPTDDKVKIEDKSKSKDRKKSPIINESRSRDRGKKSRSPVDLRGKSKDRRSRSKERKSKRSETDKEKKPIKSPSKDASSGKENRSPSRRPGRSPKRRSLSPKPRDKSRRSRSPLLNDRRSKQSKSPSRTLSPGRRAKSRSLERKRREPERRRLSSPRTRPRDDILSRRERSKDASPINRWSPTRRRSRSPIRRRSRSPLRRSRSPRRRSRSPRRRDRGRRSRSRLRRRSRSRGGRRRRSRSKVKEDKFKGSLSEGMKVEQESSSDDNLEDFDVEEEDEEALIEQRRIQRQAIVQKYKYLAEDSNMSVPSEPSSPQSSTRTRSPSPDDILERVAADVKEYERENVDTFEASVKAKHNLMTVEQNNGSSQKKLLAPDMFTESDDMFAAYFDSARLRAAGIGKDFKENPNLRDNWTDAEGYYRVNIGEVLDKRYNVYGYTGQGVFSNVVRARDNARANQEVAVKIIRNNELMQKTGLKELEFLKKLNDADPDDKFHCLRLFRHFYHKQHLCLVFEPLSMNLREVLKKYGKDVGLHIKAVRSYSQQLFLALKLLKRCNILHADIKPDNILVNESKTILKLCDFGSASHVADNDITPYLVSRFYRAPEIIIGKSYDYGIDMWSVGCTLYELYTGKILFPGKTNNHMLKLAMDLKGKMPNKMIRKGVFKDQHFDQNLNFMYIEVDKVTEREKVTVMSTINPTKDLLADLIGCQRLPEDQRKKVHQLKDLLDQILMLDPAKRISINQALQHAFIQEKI
Chain of UniProt P28340 (P28340 whole entry, looked up): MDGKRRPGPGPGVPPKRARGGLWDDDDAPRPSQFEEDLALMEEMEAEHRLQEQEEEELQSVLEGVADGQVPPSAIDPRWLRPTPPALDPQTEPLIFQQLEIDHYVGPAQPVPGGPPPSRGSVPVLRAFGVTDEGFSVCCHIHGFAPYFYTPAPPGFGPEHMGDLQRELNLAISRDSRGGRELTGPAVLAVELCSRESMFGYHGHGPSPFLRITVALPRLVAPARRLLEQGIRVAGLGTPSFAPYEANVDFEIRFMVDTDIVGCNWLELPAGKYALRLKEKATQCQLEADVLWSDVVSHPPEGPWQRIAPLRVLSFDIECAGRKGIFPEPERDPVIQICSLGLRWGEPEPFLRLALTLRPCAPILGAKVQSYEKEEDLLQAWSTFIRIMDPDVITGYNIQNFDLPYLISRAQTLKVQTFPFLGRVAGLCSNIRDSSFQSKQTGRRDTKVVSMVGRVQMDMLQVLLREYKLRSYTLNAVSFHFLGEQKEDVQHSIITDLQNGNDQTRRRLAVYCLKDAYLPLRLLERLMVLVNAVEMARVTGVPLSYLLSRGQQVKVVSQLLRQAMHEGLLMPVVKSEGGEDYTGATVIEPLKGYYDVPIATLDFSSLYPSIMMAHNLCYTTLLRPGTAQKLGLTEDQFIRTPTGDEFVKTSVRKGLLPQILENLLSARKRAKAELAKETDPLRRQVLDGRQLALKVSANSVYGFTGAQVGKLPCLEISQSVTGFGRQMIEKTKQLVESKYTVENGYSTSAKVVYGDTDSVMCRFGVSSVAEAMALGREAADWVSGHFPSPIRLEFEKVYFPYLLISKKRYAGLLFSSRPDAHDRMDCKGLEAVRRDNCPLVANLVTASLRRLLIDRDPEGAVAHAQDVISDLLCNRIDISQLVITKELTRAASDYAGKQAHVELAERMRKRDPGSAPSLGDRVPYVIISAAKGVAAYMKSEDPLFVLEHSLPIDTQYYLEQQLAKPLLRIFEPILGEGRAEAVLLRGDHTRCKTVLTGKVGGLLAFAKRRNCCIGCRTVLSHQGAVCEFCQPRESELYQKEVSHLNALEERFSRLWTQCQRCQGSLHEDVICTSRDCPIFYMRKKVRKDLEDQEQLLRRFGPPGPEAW
Chain of UniProt P28065 (P28065 whole entry, looked up): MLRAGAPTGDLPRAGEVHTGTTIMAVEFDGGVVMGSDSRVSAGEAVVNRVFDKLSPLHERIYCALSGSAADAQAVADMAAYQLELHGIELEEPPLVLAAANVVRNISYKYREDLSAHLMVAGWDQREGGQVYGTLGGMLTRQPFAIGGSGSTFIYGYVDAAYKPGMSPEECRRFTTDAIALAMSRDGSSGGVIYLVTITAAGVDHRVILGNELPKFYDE
Chain of UniProt Q9UKL6 (Q9UKL6 whole entry, looked up): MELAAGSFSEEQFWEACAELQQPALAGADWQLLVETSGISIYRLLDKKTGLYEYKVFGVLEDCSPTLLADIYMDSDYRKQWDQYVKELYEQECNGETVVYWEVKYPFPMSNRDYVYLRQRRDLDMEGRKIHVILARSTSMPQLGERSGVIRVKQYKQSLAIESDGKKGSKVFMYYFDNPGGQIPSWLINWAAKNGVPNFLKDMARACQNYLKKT

Target | log2 fold change [1] | log2 fold change [2] | log2 fold change [3] | log2 fold change [4] | log2 fold change [5] | log2 fold change [6] | log2 fold change [7] | log2 fold change [8] | log2 fold change [9] | log2 fold change [10] | log2 fold change [11] | log2 fold change [12] | log2 fold change [13] | log2 fold change [14] | log2 fold change [15] | log2 fold change [16] | log2 fold change [17] | log2 fold change [18] | log2 fold change [19] | log2 fold change [20]
PRIM2 (UniProt P49643) | 0.004 | 0.038 | 0.018 | 0.015 | 0.061 | 0.009 | 0.035 | 0.035 | -0.023 | -0.071 | -0.043 | -0.04 | -0.065 | -0.058 | -0.265 | -0.213 | 0.074 | 0.005 | 0 | 0.059
POM121 (UniProt Q96HA1) | -0.013 | -0.075 | -0.127 | 0.033 | 0.118 | -0.008 | -0.137 | -0.185 | -0.087 | -0.106 | -0.022 | 0.005 | -0.164 | 0.083 | 0.016 | -0.241 | 0.178 | 0.065 | -0.042 | -0.057
PCTP (UniProt Q9UKL6) | 0.035 | -0.04 | 0.065 | 0.046 | 0.057 | 0.076 | 0.012 | 0.002 | 0.049 | -0.035 | -0.009 | -0.018 | 0.054 | -0.081 | -0.091 | -0.266 (active) | -0.012 | -0.013 | 0.04 | 0.005
PDSS2 (UniProt Q86YH6) | 0.029 | -0.011 | -0.04 | 0.012 | 0.053 | -0.025 | 0.026 | -0.006 | 0.061 | 0.073 | 0.1 | 0.074 | 0.058 | -0.059 | -0.089 | -0.085 | 0.054 | -0.017 | -0.438 (active) | -0.022
PSMD11 (UniProt O00231) | -0.097 | -0.023 | -0.039 | 0.007 | -0.035 | -0.035 | 0.058 | 0.047 | -0.033 | -0.026 | -0.048 | 0 | 0.086 | 0.076 | 0 | -0.001 | -0.263 (active) | 0.029 | 0.011 | 0.037
PRKCB isoform 2 (UniProt P05771) | 0.038 | 0.031 | 0.038 | 0 | 0.086 | 0.004 | 0.021 | 0.037 | 0 | -0.067 | 0.027 | -0.009 | -0.373 (active) | 0.022 | -0.057 | -0.049 | 0.028 | 0.014 | 0.013 | -0.025
POLA2 (UniProt Q14181) | 0.042 | 0.086 | 0.021 | -0.033 | 0.048 | 0.048 | -0.044 | -0.013 | -0.063 | -0.004 | 0.015 | -0.038 | -0.073 | -0.028 | -0.083 | -0.258 (active) | 0.011 | 0.041 | 0 | -0.021
PDE2A (UniProt O00408) | -0.055 | -0.521 (active) | -0.011 | -0.034 | 0.161 | -0.099 | 0.137 | 0.113 | -0.077 | 0.184 | 0.083 | 0.026 | -0.001 | 0.12 | -0.082 | 0.014 | -0.009 | -0.007 | -0.064 | 0.043
PSPC1 (UniProt Q8WXF1) | -0.024 | 0.014 | -0.036 | 0.043 | -0.008 | 0.004 | -0.101 | -0.141 | -0.033 | -0.061 | -0.097 | 0.002 | -0.201 | -0.012 | -0.024 | -0.18 | 0.048 | -0.02 | -0.042 | 0.15
POLD1 (UniProt P28340) | 0.063 | 0.039 | -0.009 | -0.016 | 0.023 | -0.024 | 0.05 | -0.058 | -0.02 | -0.022 | -0.009 | 0.021 | -0.081 | -0.02 | -0.085 | -0.12 | 0.11 | 0.024 | -0.005 | -0.011
PBX2 (UniProt P40425) | 0.111 | 0.076 | 0.055 | 0.007 | 0.009 | -0.039 | 0.091 | -0.098 | -0.036 | -0.269 | -0.078 | 0.023 | -0.122 | 0.04 | -0.145 | -0.184 | 0.078 | -0.058 | 0.131 | -0.005
POLR2B (UniProt P30876) | -0.008 | -0.014 | -0.025 | 0.024 | -0.006 | 0.047 | 0.045 | 0.009 | 0.068 | -0.063 | -0.095 | -0.002 | 0.262 (active) | 0.066 | -0.047 | 0.08 | 0.03 | 0.037 | -0.031 | 0.03
PSMD13 (UniProt Q9UNM6) | -0.091 | -0.026 | -0.076 | 0.002 | -0.02 | 0.013 | -0.002 | 0.044 | -0.008 | -0.069 | -0.048 | -0.039 | 0.048 | -0.021 | 0 | 0.009 | -0.265 (active) | 0.09 | 0.049 | 0.032
PLBD2 (UniProt Q8NHP8) | -0.022 | -0.048 | 0.026 | 0.01 | 0.009 | 0.037 | 0.01 | -0.02 | -0.018 | 0.018 | 0.04 | 0.009 | 0.003 | -0.071 | -0.01 | -0.106 | 0.025 | 0.001 | -0.018 | -0.023
PRPF4B (UniProt Q13523) | 0.002 | 0.044 | -0.213 | 0.074 | -0.046 | -0.064 | -0.14 | -0.12 | -0.103 | -0.113 | -0.126 | -0.015 | -0.263 | -0.001 | 0.138 | -0.029 | 0.077 | 0.099 | -0.006 | -0.209
PSMB9 (UniProt P28065) | -0.158 | -0.633 (active) | -0.116 | 0.113 | 0.174 | -0.142 | – | -0.006 | – | – | 0.091 | 0.511 | 0.031 | – | -0.01 | 0.205 | – | 0.069 | – | –
